This is a sample that favours compounds with a hit; in the whole collection about 1.3% have one here.
GALK inh: inhibitors of human galactokinase; Purified GALK, Kinase-Glo residual ATP luminescence; Potency, µM (series often up to 57.5 µM), for inactives: top-dose activity change, negative = inhibition, hits mostly inhibitors; actives 0.007% (n = 270,000); P51570; further: potency means the concentration at half of the fitted maximal effect; on the % scale 0 is the no-effect control and ±100 the full control effect
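Compounds were pin-transferred into ATP buffer (35 uM final), then GALK plus galactose (5 nM, 100 uM final) was added. After 1 h at room temperature, Kinase-Glo Plus was added and luminescence read after 10 min.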
Apoferritin bind: binds horse apoferritin like a general anesthetic. AID 485281. actives 0.074% (n = 350,000). Potency, µM (highest dose often 77.5 µM), inactives show top-dose activity change, negative = displacement, actives largely listed as inhibitors. apoferritin/1-aminoanthracene competitive binding, fluorescence. P02791; further: potency means the concentration at half of the fitted maximal effect; on the % scale 0 is the no-effect control and ±100 the full control effect; nearly all actives have a fitted effect of over 20% in size
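10 uM apoferritin + 50% sat. 1-AMA, PBS; cpd 10 min RT; Ex380/Em535 endpoint; normalized to free probe vs complex; 4-param Hill fit; propofol titration as pos. ctrl.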
IDH1 R132H inh: blocks human mutant IDH1 R132H enzyme; O75874; IDH1-R132H enzyme, NADPH consumption, diaphorase/resazurin fluorescence; Potency, µM (doses to about 76.6 µM), for the others: top-dose activity change, negative = inhibition, most hits filed as inhibitors; actives 0.093% (n = 390,000); further: potency means the concentration at half of the fitted maximal effect; on the % scale 0 is the no-effect control and ±100 the full control effect; nearly all actives have a fitted effect of over 65% in size
Target sequence (O75874 whole entry R132H, stated change not applied): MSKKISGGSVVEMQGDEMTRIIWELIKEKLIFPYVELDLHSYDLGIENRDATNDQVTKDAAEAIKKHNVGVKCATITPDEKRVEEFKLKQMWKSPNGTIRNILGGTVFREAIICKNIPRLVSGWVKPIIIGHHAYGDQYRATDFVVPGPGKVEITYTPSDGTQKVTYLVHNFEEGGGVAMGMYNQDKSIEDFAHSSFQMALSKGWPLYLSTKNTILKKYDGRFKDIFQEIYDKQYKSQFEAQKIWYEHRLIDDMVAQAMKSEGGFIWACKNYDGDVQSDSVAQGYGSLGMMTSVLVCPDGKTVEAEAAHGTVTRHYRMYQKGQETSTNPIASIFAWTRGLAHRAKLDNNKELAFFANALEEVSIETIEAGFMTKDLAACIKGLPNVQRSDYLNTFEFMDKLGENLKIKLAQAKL
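IDH1-R132H (0.5 ug/mL) preincubated 30 min with compound, then NADPH (0.016 mM) and alpha-KG (2 mM) added; 80 min at RT, pH 7.5. Remaining NADPH coupled via diaphorase/resazurin to fluorescence (540/590 nm); concentration-response curves normalized to no-enzyme control.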
TrxR1 substrate: rat thioredoxin reductase 1 substrate activity | O89049 | purified TrxR1 substrate turnover, NADPH consumption readout | Potency, µM (highest dose often 114 µM), for inactives: at the top dose activity change, negative = substrate turnover | actives 0.01% (n = 390,000); further: potency means the concentration at half of the fitted maximal effect; on the % scale 0 is the no-effect control and ±100 the full control effect; nearly all actives have a fitted effect of over 50% in size
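Rat TrxR1, dispensed at 90 nM, was prereduced with 400 uM NADPH (final) for 5 min at ~22 deg C, then incubated with compound 15 min before 400 uM selenite. A first-read NADPH fluorescence drop versus no-compound background flagged substrates.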
rTrxR1 inhibitor: inhibitors of rat thioredoxin reductase 1 | O89049 | recombinant rTrxR1, NADPH fluorescence consumption, selenite substrate | Potency, µM (top dose mostly 114 µM), for inactives: at the top dose activity change, negative = inhibition, hits mostly inhibitors | actives 1% (n = 390,000) | AID 588453; further: potency means the concentration at half of the fitted maximal effect; on the % scale 0 is the no-effect control and ±100 the full control effect; nearly all actives have a fitted effect of over 65% in size
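Rat TrxR1 (90 nM in the dispensed reagent) was pre-reduced with 400 uM NADPH for 5 min at room temperature, then incubated with compound for 15 min. After 400 uM selenite was added, NADPH fluorescence (Ex 340/Em 450 nm) was followed for 8 min.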
PKM2 activator: PKM2 (human) enzyme activation; P14618; purified PKM2, Kinase-Glo ATP luminescence, activation; response scale: 0% is enzyme alone, no compound; Potency, µM (top dose mostly 57.5 µM), inactives show top-dose activation, most hits filed as activators; actives 0.34% (n = 260,000); further: potency means the concentration at half of the fitted maximal effect; on the % scale 0 is the no-effect control and ±100 the full control effect; nearly all actives have a fitted effect of over 55% in size
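ATP formation by purified human PK-M2, quantified via coupled luciferase luminescence after 1 h at room temperature with 0.1 mM ADP and 0.5 mM PEP final.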
IDH1 autofl: interferes with resorufin fluorescence in IDH1 counter-screen. 750 tested, under 10 active. Resorufin detection reagent fluorescence interference, cell-free. AID 623980. shares compounds with IDH1 R132H inh. inhibition of signal, % at 51.2 µM;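 further: 0% = wells with normal resorufin and full inhibition = wells lacking resorufin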
WT IDH1 inh: wild-type IDH1 (human) inhibition counterscreen; shares compounds with IDH1 R132H inh; WT IDH1 enzyme, NADPH diaphorase/resazurin fluorescence; Potency, µM (titrated, usually from 115 µM), without a hit: at the highest dose activity change, negative = inhibition, usual class: inhibitors; actives 9% (n = 750); AID 623995;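 further: potency means the concentration at half of the fitted maximal effect; 0% = full WT IDH1 enzyme control and full inhibition = no enzyme wells; nearly all actives have a fitted effect of over 55% in size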
Target sequence (O75874 whole entry, looked up): as the sequence (O75874 whole entry R132H, stated change not applied) above, with H132R counted along it
IDH1 R132H conf: inhibits human mutant IDH1 enzyme in cherrypick confirmation; actives 83% (n = 750); AID 624002; shares compounds with IDH1 R132H inh; IDH1 R132H enzyme, NADPH diaphorase/resazurin fluorescence; Potency, µM (series often up to 76.6 µM), without a hit: at the top dose activity change, negative = inhibition, hits mostly inhibitors; further: potency means the concentration at half of the fitted maximal effect; nearly all actives have a fitted effect of over 50% in size
Starred values were filed as active, the others as inactive; ? = inconclusive; . = no result given; [ ] = remark or other dose. The call rests on the fitted dose curve; in most records, active means well fitted curve in the direction sought with a large enough effect; inconclusive means small, poorly fitted or top-dose-only effect, or another doubt; inactive means no such curve, though single readings can be large; an effect the other way counts as inactive or inconclusive.

SMILES	GALK inh	Apoferritin bind	IDH1 R132H inh	TrxR1 substrate	rTrxR1 inhibitor	PKM2 activator	IDH1 autofl	WT IDH1 inh	IDH1 R132H conf
COCc1ccc(-c2c(-c3ccsc3)oc(=O)c3cc(OC)c(OC)cc23)cc1	.	.	16µM*	6%[57.1 µM]	8%[57.1 µM]	.	6	1%	10µM*
CSc1nn(Cc2ccc(C)cc2)c(N)c1S(=O)(=O)c1ccccc1	.	-18%	32µM*	-9%	14%	.	2	-2%	10µM*
Cc1ccc(/C=C/C(=O)c2ccc([N+](=O)[O-])o2)cc1	.	.	35µM*	-4%	6.3µM*	.	-10	?	8.9µM*
Cc1ccc(-c2nnc(Nc3ccc(F)cc3)c3ccccc23)cc1S(=O)(=O)NC(C)C	.	4%	?	6%	15%	.	1	7%	?
O=C(/C=C/c1ccc(C(F)(F)F)cc1)OC(C(=O)NC1CC1)c1ccccc1 (configuration not stated)	.	.	.	4%[0.0914 µM]	9%	.	.	.	.
CSc1nc(N(C)NC(=O)c2ccc(Cl)cc2)c2ccccc2n1	-3%	5%	46µM*	1%	6%	1%	4	2%	22µM*
c1cc(-c2sc(-c3ccncc3)c(-c3ccncc3)c2-c2ccncc2)ccn1	4%	2%	?	2%[57.1 µM]	5%[57.1 µM]	0%	0	?	28µM*
COc1cc(OC)c(NC(=O)c2ccc3c(SCC(=O)O)c4c(nc3c2)CCCC4)cc1Cl	11%	-20%	?	-5%	-8%	-2%	8	-18%	28µM*
COc1ccc(CN(CCC(c2ccc(F)cc2)C2CCOC(C)(C)C2)C(=O)c2ccco2)cc1 (configuration not stated)	0%	79%	?	2%[57.1 µM]	-10%[57.1 µM]	2%	-9	9%	?
CCc1ccccc1N1C(=O)N(Cc2ccc(C#N)cc2)c2ccccc2S1(=O)=O	.	13%	0%	-8%[57.1 µM]	10%[57.1 µM]	.	.	.	.
COc1ccc2nc(Cl)c(C3CC(c4ccco4)=NN3C(=O)CCC(=O)O)cc2c1 (configuration not stated)	.	5%	1%	7%[57.1 µM]	-6%[57.1 µM]	5%	.	.	.
CCc1nc(N2CCN(C(=O)CCl)CC2)c2c3c(sc2n1)CC(C)CC3 (configuration not stated)	-8%	-21%	?	5%	22µM*	-3%[11.5 µM]	-7	50µM*	10µM*
O=C(NC1CCCCC1)C(c1ccccc1)N(Cc1ccco1)C(=O)c1csnn1 (configuration not stated)	-3%	1%	-4%	1%[57.1 µM]	1%[57.1 µM]	-8%	.	.	.
Cc1ccc(CSC2=Nc3ccccc3C3=NC(CCC(=O)NCCc4ccccc4)C(=O)N23)cc1 (configuration not stated)	.	?	?	7%[57.1 µM]	10%[57.1 µM]	.	1	4%	-9%
O=c1[nH]c(/C=C/c2cccc([N+](=O)[O-])c2)c([N+](=O)[O-])c(=O)[nH]1	?	-4%	45µM*	5%[57.1 µM]	-51%	-1%	4	-16%	32µM*
Cc1ccc(S(=O)(=O)N2CCC(n3nnc4cc(C)ccc43)CC2)cc1	0%	0%	10%	3%	-1%	0%	.	.	.
C(=C\c1ccnc2ccccc12)/c1cccnc1	.	.	.	-1%	9%	.	.	.	.
C=CS(=O)(=O)c1c2cc(OC)ccc2nc2ccc(OC)cc12	.	.	?	13%[57.1 µM]	1.3µM*	.	2	28µM*	10µM*

Screening data deposited in PubChem BioAssay by National Center for Advancing Translational Sciences (NCATS).
